Experiment [1] deals with Calcium and integrin-binding protein 1 (Homo sapiens) (UniProt Q99828). Description: Primary qHTS for Identification of Calcium Integrin Binding Protein 1 (CIB1) Competitor (AID 1508620). Also: top concentration of the series differs between compounds; % is scaled to controls: 0 for no effect and ±100 for the full control effect. The method in brief: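 Fluorescence polarization competition: GST-tagged CIB1 (1 uM final) preincubated with compound 15 min at room temperature, then FITC-labelled alphaIIb peptide (100 nM final) added. After 15 min at room temperature, polarization read at Ex 480/Em 540.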
A general note: In qHTS, concentration-response curves come from the screen itself.

The target of experiment [2] is N-terminal Xaa-Pro-Lys N-methyltransferase 1 (Homo sapiens) (UniProt Q9BV86). The experiment is described as follows: Confirmatory qHTS for Inhibitors of N-terminal methyltransferase 1 (NTMT1): MTaseGlo Assay (AID 1645874). Also: potency is read from the fitted curve at half-maximal effect; nearly all actives have a fitted effect of over 65% in size. The method in brief: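 MTase-Glo luminescence measured SAH formed by 125 nM NTMT1 from 100 uM SAM and 1 uM SPKRIA peptide over 30 min at room temperature, following 15 min compound preincubation. Percent inhibition against no-enzyme and DMSO controls gave 4-parameter Hill fits.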

Experiment [3] deals with Catechol O-methyltransferase (Homo sapiens) (UniProt P21964). The experiment is described as follows: Confirmatory Screen for Target Class Profiling of Small Molecule Inhibitors of Methyltransferases (AID 1745852; calls by dose curve; also: potency is read from the fitted curve at half-maximal effect). Particulars: MTase-Glo luminescence, SAH detection, recombinant enzyme; measured here: COMT max response; stronger effect = lower value.
The target in experiment [4] is Guanidinoacetate N-methyltransferase (Homo sapiens) (UniProt Q14353). The description is as above. The note with it: MTase-Glo luminescence, SAH detection, recombinant enzyme; activity change, negative = inhibition: at 57.3 µM (top of the series) unless noted.
Experiment [5] addresses Nicotinamide N-methyltransferase (Homo sapiens) (UniProt P40261). Described as above. The note with it: MTase-Glo luminescence, SAH detection, recombinant enzyme; measured here: NNMT max response; stronger effect = lower value.
The target in experiment [6] is Phenylethanolamine N-methyltransferase (Homo sapiens) (UniProt P11086). The description is as above. The note with it: MTase-Glo luminescence, SAH detection, recombinant enzyme; measured here: PNMT max response; stronger effect = lower value.
Experiment [7] can be described thus: Primary qHTS for inhibitors of nuclear receptor binding SET domain protein 2 (NSD2) in an isogenic RCH-ACV NSD2 p.E1099K mutant (9B) (AID 1645876). Also: nearly all actives have a fitted effect of over 70% in size. As to activity change, negative = viability loss: % is scaled to controls: 0 for no effect and ±100 for the full control effect.
Experiment [8] can be described thus: Primary qHTS for inhibitors of nuclear receptor binding SET domain protein 2 (NSD2) in an RCH-ACV wild type WT cells (2C) (AID 1645877). Also: nearly all actives have a fitted effect of over 70% in size. As to activity change, negative = cell killing: % is scaled to controls: 0 for no effect and ±100 for the full control effect.

Records with an inconclusive call do not appear. The source made the active and inactive calls. Unless noted, calls follow the shape of the dose curve; as a rule, active = well fitted curve in the direction sought with a large enough effect; inconclusive = small, poorly fitted or top-dose-only effect, or another doubt; inactive = no such curve, though single readings can be large; an effect the other way counts as inactive or inconclusive.

Sequence of Calcium and integrin-binding protein 1 (Homo sapiens) (Q99828 whole entry, looked up): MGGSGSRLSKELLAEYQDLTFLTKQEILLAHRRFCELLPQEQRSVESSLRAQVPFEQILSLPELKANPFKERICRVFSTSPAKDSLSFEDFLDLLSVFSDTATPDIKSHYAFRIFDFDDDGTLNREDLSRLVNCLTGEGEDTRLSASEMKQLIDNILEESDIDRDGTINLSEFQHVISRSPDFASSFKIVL
Sequence of Phenylethanolamine N-methyltransferase (Homo sapiens) (P11086 whole entry, looked up, the tested form may be a part): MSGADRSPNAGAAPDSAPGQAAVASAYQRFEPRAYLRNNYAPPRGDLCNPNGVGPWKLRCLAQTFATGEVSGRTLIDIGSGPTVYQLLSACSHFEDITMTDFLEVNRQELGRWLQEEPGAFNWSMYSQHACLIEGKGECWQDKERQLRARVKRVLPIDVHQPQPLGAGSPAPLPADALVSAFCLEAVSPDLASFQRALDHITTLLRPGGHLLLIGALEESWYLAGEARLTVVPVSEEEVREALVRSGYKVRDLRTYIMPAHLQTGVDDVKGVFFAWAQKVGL
Sequence of Catechol O-methyltransferase (Homo sapiens) (P21964 whole entry, looked up): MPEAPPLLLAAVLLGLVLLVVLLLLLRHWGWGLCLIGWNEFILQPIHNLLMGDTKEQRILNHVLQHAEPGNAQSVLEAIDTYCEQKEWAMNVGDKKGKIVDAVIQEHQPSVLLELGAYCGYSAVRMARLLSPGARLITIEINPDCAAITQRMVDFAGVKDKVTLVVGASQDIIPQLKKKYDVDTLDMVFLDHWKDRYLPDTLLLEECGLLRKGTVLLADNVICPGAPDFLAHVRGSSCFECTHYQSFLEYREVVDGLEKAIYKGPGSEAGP
Sequence of Nicotinamide N-methyltransferase (Homo sapiens) (P40261 whole entry, looked up): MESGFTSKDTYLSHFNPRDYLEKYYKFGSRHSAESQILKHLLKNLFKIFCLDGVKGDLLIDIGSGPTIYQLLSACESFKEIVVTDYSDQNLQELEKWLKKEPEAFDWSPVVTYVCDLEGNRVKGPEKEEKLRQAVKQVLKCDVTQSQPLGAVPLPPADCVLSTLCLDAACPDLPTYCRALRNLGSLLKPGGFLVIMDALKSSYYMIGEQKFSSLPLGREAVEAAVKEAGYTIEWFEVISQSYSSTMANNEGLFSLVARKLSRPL
Sequence of N-terminal Xaa-Pro-Lys N-methyltransferase 1 (Homo sapiens) (Q9BV86 whole entry, looked up): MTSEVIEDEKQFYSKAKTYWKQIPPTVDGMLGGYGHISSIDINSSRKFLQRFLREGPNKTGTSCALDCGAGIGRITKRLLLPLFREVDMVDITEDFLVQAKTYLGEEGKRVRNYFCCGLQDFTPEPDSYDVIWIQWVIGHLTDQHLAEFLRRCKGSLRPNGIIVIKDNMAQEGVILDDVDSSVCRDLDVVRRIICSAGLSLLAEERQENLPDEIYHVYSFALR

As for `C=Cc1cc2oc(-c3ccc(O)c(F)c3)nc2cc1O`, the Potency entry in experiment [1] is “inactive”. For the same compound, the Potency in experiment [2] is 31.6 µM (active); in experiment [4], 30.4 µM (active). In addition, the results for the activity in experiment [3], in experiment [5] and in experiment [6] were -57%, -39.5% and -56.3%, respectively.
As for `C=C1C(O)CCC2(C)CC3(OC)OC(=O)C(C)=C3CC12` (configuration not stated), the Potency entry in experiment [1] and in experiment [7] was “inactive” throughout.
Take `CC1(C(=O)O)CCCC2(C)C3CCC4CC3(CCC12)CC4(O)CO` (configuration not stated): the Potency result in experiment [1] and in experiment [7] was “inactive” throughout.
`C=C1CC[C@@]2(OC1)O[C@H]1CC3C4CC=C5C[C@@H](O[C@@H]6O[C@@H](C)[C@H](O)[C@@H](O)[C@H]6O)C[C@@H](O[C@@H]6O[C@H](C)[C@H](O)[C@H](O)[C@H]6O[C@@H]6O[C@@H](C)[C@H](O)[C@@H](O)[C@H]6O)[C@]5(C)C4CC[C@]3(C)[C@H]1[C@@H]2C` (some centres not stated): the Potency entry in experiment [1] is “inactive”. The activity change, negative = viability loss in experiment [7] is -22.3% [at 9.23 µM] (inactive).
As for `COC(=O)C1=COC(O[C@@H]2O[C@H](CO)[C@@H](O)[C@H](O)[C@H]2O)/C(=C\COC(=O)/C=C/c2ccccc2)C1CC(=O)OCCc1ccc(O)cc1` (some centres not stated), the Potency entry in experiment [1], in experiment [7] and in experiment [8] was “inactive” each time.
As to `COc1cc(CO)ccc1O[C@@H]1O[C@H](CO)[C@@H](O)[C@H](O)[C@H]1O`, the Potency result in experiment [1], in experiment [7] and in experiment [8] was “inactive” throughout.
In the case of `CC(=O)OC(C)C(C)(O)C(=O)O[C@@H]1CC[C@]2(C)CC(=O)C(=C(C)C)C[C@H]2[C@]1(C)OC(C)=O` (some centres not stated), the Potency entry in experiment [1], in experiment [7] and in experiment [8] was “inactive” each time.
With `OC[C@@]1(O)CO[C@H](OC[C@H]2O[C@@H](OC(CCCCc3ccc(O)cc3)CCc3ccc(O)cc3)[C@H](O)[C@@H](O)[C@@H]2O)[C@@H]1O` (some centres not stated), the Potency entry in experiment [1], in experiment [7] and in experiment [8] was “inactive” each time.
Consider `O=C(O)C[C@H]1CCC(=O)[C@@H]1C/C=C\CCO`, for which the Potency result in experiment [1], in experiment [7] and in experiment [8] was “inactive” in each case.
As to `C[C@@H]1CC[C@]2(C(=O)O[C@@H]3O[C@H](CO[C@@H]4O[C@H](CO)[C@@H](O)[C@H](O)[C@H]4O)[C@@H](O)[C@H](O)[C@H]3O)CC[C@]3(C)C(=CCC4[C@@]5(C)CC[C@H](O)[C@](C)(C(=O)O)C5CC[C@]43C)[C@@H]2[C@]1(C)O` (some centres not stated), in experiment [1], the Potency entry was “inactive”. Also, in experiment [7], the activity change, negative = viability loss was -2.63% [at 9.23 µM] (inactive). In addition, the activity change, negative = cell killing in experiment [8] is -8.35% [at 9.23 µM] (inactive).
`COC(=O)[C@]1(C)CCC[C@@]2(C)C(=O)CC[C@H]3C(=O)C=C(CC[C@@H]21)C3O` (some centres not stated): the Potency result in experiment [1], in experiment [7] and in experiment [8] was “inactive” in each case.
For the compound `CC(C)(O)C1CCC2(C)CCCC(C)(O)C2C1` (configuration not stated), the Potency entry in experiment [1], in experiment [7] and in experiment [8] was “inactive” in each case.
For the compound `C=C(CCO[C@@H]1O[C@H](CO)[C@@H](O)[C@H](O)[C@H]1O)C(=O)O`, the Potency result in experiment [1], in experiment [7] and in experiment [8] was “inactive” in each case.
Consider `CC(C)=CCC[C@](C)(O[C@@H]1O[C@H](CO[C@@H]2O[C@@H](CO)[C@H](O)[C@H]2O[C@@H]2OC[C@@H](O)[C@H](O)[C@H]2O)[C@@H](O)[C@H](O)[C@H]1O)[C@H]1CC[C@]2(C)[C@@H]1[C@H](O)CC1[C@@]3(C)CC[C@H](O[C@@H]4O[C@H](CO)[C@@H](O)[C@H](O)[C@H]4O[C@@H]4O[C@H](CO)[C@@H](O)[C@H](O)[C@H]4O)C(C)(C)C3CC[C@]12C` (some centres not stated), for which the activity change, negative = inhibition in experiment [1] was -3.93% [at 12.4 µM] (inactive). In addition, the activity change, negative = viability loss in experiment [7] is -9.17% [at 9.23 µM] (inactive). For the same compound, in experiment [8], the activity change, negative = cell killing is -15.6% [at 9.23 µM] (inactive).
Regarding `Cc1occc(=O)c1O[C@@H]1O[C@H](COC(=O)CC(C)(O)CC(=O)O)[C@@H](O)[C@H](O)[C@H]1O` (some centres not stated), the Potency entry in experiment [1], in experiment [7] and in experiment [8] was “inactive” throughout.
Turning to `CC(C)(O)/C=C/C(=O)[C@](C)(O)[C@H]1[C@H](O)C[C@@]2(C)[C@@H]3CC=C4[C@@H](C=C(O[C@@H]5O[C@H](CO)[C@@H](O)[C@H](O)[C@H]5O)C(=O)C4(C)C)[C@]3(C)C(=O)C[C@]12C`, the Potency entry in experiment [1], in experiment [7] and in experiment [8] was “inactive” throughout.
On to `C[C@@H]1O[C@@H](O[C@H]2[C@H](O[C@H]3[C@H](O[C@H]4CC[C@@]5(C)C(CC[C@]6(C)C5CC=C5[C@@H]7CC(C)(C)C[C@@H](O)[C@]7(C)CC[C@]56C)C4(C)C)O[C@H](C(=O)O)[C@@H](O)[C@@H]3O)O[C@H](C(=O)O)[C@H](O)[C@@H]2O)[C@H](O)[C@H](O)[C@H]1O` (some centres not stated), for which, in experiment [1], the Potency entry was “inactive”. Also, the outcome in experiment [7] and in experiment [8] was “inactive [at 9.23 µM]” throughout.
Regarding `CC(C)(O)[C@@H]1CC[C@]2(CO)[C@@H](O)CC[C@](C)(O)[C@H]2[C@@H]1O[C@@H]1O[C@H](CO)[C@@H](O)[C@H](O)[C@H]1O`, the Potency entry in experiment [1], in experiment [7] and in experiment [8] was “inactive” each time.
As for `O=C(/C=C/c1ccc(O)c(O)c1)O[C@H]1[C@@H]2C=CO[C@@H](O[C@@H]3O[C@H](CO)[C@@H](O)[C@H](O)[C@H]3O)[C@@H]2[C@@]2(CO)O[C@@H]12`, the Potency result in experiment [1], in experiment [7] and in experiment [8] was “inactive” throughout.

The values above are taken from PubChem BioAssay (NCATS).
